Laboratory results published in PubChem BioAssay (NCATS).
Values joined by “and” are separate entries in the source; they are usually repeats but may differ in a detail not shown here. Identical values can stand only once. Records with an inconclusive call do not appear. Entries that show only a call come without a potency. Active and inactive are the calls of the source. Unless noted, calls come from the whole dose curve; as a rule, active = well fitted curve in the direction sought with a large enough effect; inconclusive = small, poorly fitted or top-dose-only effect, or another doubt; inactive = no such curve, though single readings can be large; an effect the other way counts as inactive or inconclusive.

Legend:
[1] = Cellular Toxicity (caspase-3) HepG2 (AID 654);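 note: cells exposed to compound for 16 hours before reading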
Outline: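 Luminescent Caspase-Glo 3/7 readout after 16 hr compound exposure of human hepatocellular carcinoma HepG2 cells at 37 °C; qHTS concentration-response, normalized DMSO = 0%, 100 uM tamoxifen = 100%; AC50 by standard Hill equation.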

[2] = Cellular Toxicity (caspase-3) Jurkat (AID 655);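 note: cells exposed to compound for 16 h at 37 °C before reading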
Outline: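 Jurkat cells (5000/well) in complete medium exposed 16 h at 37 C; caspase-3/7 activity read by Caspase-Glo luminescence after 20 min at room temperature. Normalized to DMSO and 100 uM tamoxifen; AC50 from Hill fits.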

[3] = Cellular Toxicity (caspase-3) HUV-EC-C (AID 656)
Outline: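 HUV-EC-C cells (1000/well) in complete medium, compound-treated 16 h at 37 °C; caspase-3/7 activity read by Caspase-Glo 3/7 luminescence. Normalized to DMSO (basal) and 100 uM tamoxifen (100%); AC50 from Hill-equation concentration-response fits.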

[4] = Cellular Toxicity (caspase-3) SHSY5Y (AID 657)
Outline: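 SH-SY5Y human neuroblastoma cells, 1500/well, exposed to compound for 16 hours at 37 °C in complete medium. Caspase-3/7 activity read by Caspase-Glo luminescence after 1 hr at room temperature, normalized to DMSO and 10 uM staurosporine; AC50 from Hill fit.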

[5] = Cellular Toxicity (caspase-3) BJ (AID 658)
Outline: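 qHTS, BJ fibroblasts, 1000 cells/well; 5 hr preincubation, 16 hr compound, 37 °C; Caspase-Glo 3/7 reagent, 1 hr RT; luminescence. DMSO = 0%, 10 uM staurosporine = 100%. Hill-equation AC50.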

[6] = target: Vitamin D3 receptor (Homo sapiens) (UniProt P11473); test: qHTS assay for small molecule antagonists of vitamin D receptor signaling (AID 588541; calls by dose curve;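 note: receptor activated by calcitriol during compound treatment; series mostly up to about 77 µM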)
Sequence of Vitamin D3 receptor (Homo sapiens) (P11473 whole entry, looked up): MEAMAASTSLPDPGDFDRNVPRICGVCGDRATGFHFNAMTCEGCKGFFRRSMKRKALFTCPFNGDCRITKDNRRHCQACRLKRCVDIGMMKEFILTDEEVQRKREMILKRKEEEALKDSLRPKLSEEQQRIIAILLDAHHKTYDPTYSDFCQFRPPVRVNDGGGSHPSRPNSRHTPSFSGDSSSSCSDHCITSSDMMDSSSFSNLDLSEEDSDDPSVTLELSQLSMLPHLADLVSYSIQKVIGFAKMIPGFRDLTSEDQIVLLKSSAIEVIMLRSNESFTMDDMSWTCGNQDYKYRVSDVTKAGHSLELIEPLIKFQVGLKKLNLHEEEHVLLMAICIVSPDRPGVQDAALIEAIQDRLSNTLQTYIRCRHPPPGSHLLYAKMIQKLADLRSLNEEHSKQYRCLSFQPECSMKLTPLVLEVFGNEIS
Outline: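 VDR-UAS-bla HEK293T cells in 2% charcoal-stripped FBS were stimulated with 1-alpha,25-dihydroxyvitamin D3 (3 nM final) plus compound for 16 h at 37 C. The beta-lactamase CCF4 readout was normalized to 50 nM agonist and DMSO, and Hill fits gave IC50.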

[7] = target: Vitamin D3 receptor (Homo sapiens) (UniProt P11473); test: qHTS assay for small molecule agonists of vitamin D receptor signaling (AID 588543; calls by dose curve)
Outline: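 VDR-UAS-bla HEK293T cells, 2000/well, 2% charcoal-stripped FBS; compound titration 16 h at 37 C; CCF4 beta-lactamase ratio read. Normalized to 50 nM 1-alpha,25-dihydroxyvitamin D3 (100%) and DMSO; Hill fit gives EC50, efficacy.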

[8] = qHTS assay for small molecule agonists of retinoid X receptor alpha signaling (AID 588544; calls by dose curve); settings: HEK293T RXRa-UAS-bla, beta-lactamase reporter, 18 h; 530 nm emission
[9] = target: Retinoic acid receptor RXR-alpha (Homo sapiens) (UniProt P19793); test: as above
Sequence of Retinoic acid receptor RXR-alpha (Homo sapiens) (P19793 whole entry, looked up): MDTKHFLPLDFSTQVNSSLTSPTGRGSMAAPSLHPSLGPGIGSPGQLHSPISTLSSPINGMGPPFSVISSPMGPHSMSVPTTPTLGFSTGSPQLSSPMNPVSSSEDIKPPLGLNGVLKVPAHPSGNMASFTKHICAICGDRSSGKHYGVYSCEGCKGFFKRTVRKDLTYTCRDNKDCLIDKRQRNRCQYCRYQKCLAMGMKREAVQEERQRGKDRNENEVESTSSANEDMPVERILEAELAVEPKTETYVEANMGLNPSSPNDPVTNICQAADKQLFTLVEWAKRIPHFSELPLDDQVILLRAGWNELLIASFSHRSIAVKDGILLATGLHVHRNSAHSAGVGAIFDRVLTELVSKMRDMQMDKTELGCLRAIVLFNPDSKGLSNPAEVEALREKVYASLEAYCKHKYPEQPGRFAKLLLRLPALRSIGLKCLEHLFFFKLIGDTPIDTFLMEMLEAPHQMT

[10] = target: Thyroid hormone receptor beta (Homo sapiens) (UniProt P10828); test: qHTS assay for small molecule agonists of thyroid hormone receptor beta signaling (AID 588545; calls by dose curve)
Sequence of Thyroid hormone receptor beta (Homo sapiens) (P10828 whole entry, looked up): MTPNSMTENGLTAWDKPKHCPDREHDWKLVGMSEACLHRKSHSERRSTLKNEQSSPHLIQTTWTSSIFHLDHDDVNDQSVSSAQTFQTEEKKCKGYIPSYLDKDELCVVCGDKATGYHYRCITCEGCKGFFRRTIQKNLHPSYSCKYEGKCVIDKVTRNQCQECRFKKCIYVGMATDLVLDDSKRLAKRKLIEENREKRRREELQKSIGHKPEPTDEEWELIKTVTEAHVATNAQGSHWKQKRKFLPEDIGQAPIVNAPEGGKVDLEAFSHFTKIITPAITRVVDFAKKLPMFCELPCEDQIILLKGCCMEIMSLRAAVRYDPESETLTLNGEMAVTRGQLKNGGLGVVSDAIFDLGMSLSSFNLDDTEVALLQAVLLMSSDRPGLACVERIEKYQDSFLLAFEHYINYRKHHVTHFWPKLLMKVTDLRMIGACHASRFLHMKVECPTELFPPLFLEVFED
Outline: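 Agonist activity was read as beta-lactamase CCF4 fluorescence (405 ex, 460/530 em), scaled between DMSO (0%) and 10 nM T3 (100%), then Hill-fitted for EC50 and efficacy. HEK 293 TR-UAS-bla cells in 2% charcoal/dextran FBS medium were exposed 18 h at 37 C.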

[11] = qHTS assay for small molecule antagonists of retinoid X receptor alpha signaling (AID 588546; active = well fitted inhibition curve with a large enough effect in the signal ratio, with a control signal flat, not every such curve was filed as active; the % refers to the signal ratio;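 note: cells stimulated with 9-cis-retinoic acid as agonist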); settings: HEK293T RXRa-UAS-bla, beta-lactamase ratio, antagonist mode; measured here: W530 green channel, cytotoxicity proxy
Outline: (§1)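 Beta-lactamase reporter inhibition, read as CCF4 fluorescence ratio (ex 405, em 460/530 nm) after 2 h at RT. HEK293T UAS-bla cells, 2500/well, were stimulated with 9-cis-RA at 500 or 100 nM final alongside test compound for 18 h at 37 C.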

[12] = target: Retinoic acid receptor RXR-alpha (Homo sapiens) (UniProt P19793); test: as above; settings: HEK293T RXRa-UAS-bla, beta-lactamase ratio, antagonist mode
Outline: as §1

[13] = target: Thyroid hormone receptor beta (Homo sapiens) (UniProt P10828); test: qHTS assay for small molecule antagonists of thyroid hormone receptor beta signaling (AID 588547; active = well fitted inhibition curve with a large enough effect in the signal ratio, with a control signal flat, not every such curve was filed as active; the % refers to the signal ratio;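 note: cells stimulated with 0.4 nM T3 agonist during compound exposure; series mostly up to about 77 µM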); settings: TR-UAS-bla HEK293, beta-lactamase ratio, antagonist mode, 18 h
Outline: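 TR-UAS-bla GripTite HEK293 cells in 2% charcoal/dextran FBS medium; compounds 0.59 nM to 92 uM with T3 at 0.4nM final, 18 h at 37 C. Beta-lactamase read by CCF4 fluorescence (460/530 nm); Hill fits gave IC50 and efficacy.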

[14] = target: Voltage-gated inwardly rectifying potassium channel KCNH2 (Homo sapiens) (UniProt Q12809); test: qHTS Assay for Small Molecule Inhibitors of the Human hERG Channel Activity (AID 588834);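 note: top concentration of the series differs between compounds; lower thallium flux fluorescence means stronger hERG block; nearly all actives have a fitted effect of over 50% in size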
Sequence of Voltage-gated inwardly rectifying potassium channel KCNH2 (Homo sapiens) (Q12809 whole entry, looked up): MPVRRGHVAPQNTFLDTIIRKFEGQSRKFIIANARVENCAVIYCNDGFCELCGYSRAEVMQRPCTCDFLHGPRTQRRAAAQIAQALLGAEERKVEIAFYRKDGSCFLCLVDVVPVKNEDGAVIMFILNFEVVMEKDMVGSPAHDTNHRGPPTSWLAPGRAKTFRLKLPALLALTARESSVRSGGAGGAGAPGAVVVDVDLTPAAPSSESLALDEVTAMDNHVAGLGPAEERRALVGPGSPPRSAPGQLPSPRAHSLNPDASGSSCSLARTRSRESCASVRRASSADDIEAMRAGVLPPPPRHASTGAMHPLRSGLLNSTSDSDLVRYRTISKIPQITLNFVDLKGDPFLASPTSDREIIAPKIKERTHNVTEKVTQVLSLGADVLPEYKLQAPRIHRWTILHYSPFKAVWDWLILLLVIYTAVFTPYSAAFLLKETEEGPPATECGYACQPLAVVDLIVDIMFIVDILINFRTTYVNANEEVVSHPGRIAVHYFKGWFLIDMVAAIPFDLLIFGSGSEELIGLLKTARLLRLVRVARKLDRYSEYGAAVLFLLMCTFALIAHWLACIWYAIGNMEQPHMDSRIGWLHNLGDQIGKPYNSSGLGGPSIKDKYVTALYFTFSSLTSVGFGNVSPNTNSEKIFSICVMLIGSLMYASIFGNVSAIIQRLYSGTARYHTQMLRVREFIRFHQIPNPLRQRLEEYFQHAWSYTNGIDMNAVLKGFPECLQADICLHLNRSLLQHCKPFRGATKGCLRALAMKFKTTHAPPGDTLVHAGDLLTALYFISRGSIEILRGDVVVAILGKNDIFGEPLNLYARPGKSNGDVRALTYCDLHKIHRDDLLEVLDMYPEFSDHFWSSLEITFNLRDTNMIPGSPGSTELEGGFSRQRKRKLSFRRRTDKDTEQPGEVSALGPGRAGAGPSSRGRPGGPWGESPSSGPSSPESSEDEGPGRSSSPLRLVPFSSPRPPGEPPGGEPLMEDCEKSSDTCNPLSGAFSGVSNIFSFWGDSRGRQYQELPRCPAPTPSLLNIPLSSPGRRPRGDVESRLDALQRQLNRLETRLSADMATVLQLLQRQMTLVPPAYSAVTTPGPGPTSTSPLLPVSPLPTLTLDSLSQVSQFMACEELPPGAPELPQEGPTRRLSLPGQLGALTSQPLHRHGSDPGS
Outline: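 Thallium serves as surrogate for K+ influx through BacMam-delivered hERG in U2OS cells. Compounds are added for about 10 minutes after dye loading; stimulation buffer then starts flux, monitored kinetically on FDSS.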

[15] = qHTS assay for small molecule disruptors of the mitochondrial membrane potential - 1 hr assay (AID 651754; calls by dose curve; note: nearly all actives have a fitted effect of over 35% in size)
Outline: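 Read-out: dye fluorescence at 490 nm ex/535 nm em (monomers) and 540 nm ex/590 nm em (aggregates) in HepG2 cells. Compound exposure 1 hr at 37C, followed by 30 min dye loading.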

[16] = qHTS assay for small molecule disruptors of the mitochondrial membrane potential - 5 hr assay (AID 651755; calls by dose curve; note: nearly all actives have a fitted effect of over 40% in size)
Outline: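 Read-out: ratiometric Mito-MPS fluorescence, green monomer (ex 490/em 535) vs red mitochondrial aggregate (ex 540/em 590). HepG2 cells treated 5 hr at 37C before 30 min dye loading.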

[17] = target: Tumor necrosis factor (Homo sapiens) (UniProt P01375); test: qHTS assay to identify small molecules that stimulate Tumor Necrosis Factor-alpha (TNF-alpha) secretion (AID 651757; active = well fitted curve in the direction sought with a large enough effect in the signal ratio; the % refers to the signal ratio)
Sequence of Tumor necrosis factor (Homo sapiens) (P01375 whole entry, looked up): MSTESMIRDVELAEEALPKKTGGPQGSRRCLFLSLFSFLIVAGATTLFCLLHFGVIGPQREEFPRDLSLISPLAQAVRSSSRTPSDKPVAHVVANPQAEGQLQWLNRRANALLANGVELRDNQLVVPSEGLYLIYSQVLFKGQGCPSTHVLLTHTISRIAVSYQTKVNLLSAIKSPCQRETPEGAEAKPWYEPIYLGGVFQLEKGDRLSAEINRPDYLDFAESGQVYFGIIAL
Outline: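 THP-1 cells, 3000/well; compound 17 hrs, 37 C; add cryptate/XL665 anti-TNF-alpha antibody pair; 3 hr RT; TR-FRET (HTRF) read of secreted TNF-alpha. Quantitative HTS format.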

[18] = qHTS assay for environmental chemicals that activate the Aryl hydrocarbon Receptor (AhR) signaling pathway (AID 651777); settings: 1A2-DRE human hepatoma cells, luciferase, 24 h; stronger effect = higher value; note: nearly all actives have a fitted effect of over 15% in size
Outline: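 1A2-DRE human hepatoma reporter line; 1,200 cells/well; cmpd or DMSO 24 h, 37 C/5% CO2; One-Glo 30 min RT; luciferase lum.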

[19] = target: Peroxisome proliferator-activated receptor alpha (Homo sapiens) (UniProt Q07869); test: qHTS assay for small molecule agonists of the peroxisome proliferator-activated receptor alpha (PPARalpha) signaling pathway (AID 651778); settings: PathHunter PPARalpha complementation, chemiluminescence, 6 h; stronger effect = higher value
Sequence of Peroxisome proliferator-activated receptor alpha (Homo sapiens) (Q07869 whole entry, looked up, the tested form may be a part): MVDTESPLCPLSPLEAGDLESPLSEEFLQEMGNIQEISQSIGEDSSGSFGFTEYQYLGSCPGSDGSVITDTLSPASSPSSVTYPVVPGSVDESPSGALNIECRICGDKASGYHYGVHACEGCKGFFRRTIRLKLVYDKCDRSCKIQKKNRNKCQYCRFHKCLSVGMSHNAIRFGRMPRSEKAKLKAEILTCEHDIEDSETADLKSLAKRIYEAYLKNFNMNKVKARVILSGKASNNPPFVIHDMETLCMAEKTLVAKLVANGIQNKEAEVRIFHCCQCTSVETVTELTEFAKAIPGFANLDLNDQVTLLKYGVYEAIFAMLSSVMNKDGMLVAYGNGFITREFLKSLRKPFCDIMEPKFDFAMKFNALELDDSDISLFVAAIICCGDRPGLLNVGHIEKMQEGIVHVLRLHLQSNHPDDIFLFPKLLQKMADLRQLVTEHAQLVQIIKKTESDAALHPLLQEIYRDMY
Outline: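 Enzyme-fragment complementation assay in which ligand-bound PPARalpha translocates and forms an active enzyme that generates chemiluminescence. Cells were plated overnight, exposed to compound for 6 hr at 37 C, and then given detection reagent for 60 min at room temperature.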

[20] = target: Nuclear receptor subfamily 1 group I member 2 (Rattus norvegicus) (UniProt Q9R1A7); test: qHTS assay for small molecule activators of the rat pregnane X receptor (rPXR) signaling pathway (AID 651751; call rule not given here); settings: rPXR reporter cells, luciferase (One-Glo), 24 h
Sequence of Nuclear receptor subfamily 1 group I member 2 (Rattus norvegicus) (Q9R1A7 whole entry, looked up): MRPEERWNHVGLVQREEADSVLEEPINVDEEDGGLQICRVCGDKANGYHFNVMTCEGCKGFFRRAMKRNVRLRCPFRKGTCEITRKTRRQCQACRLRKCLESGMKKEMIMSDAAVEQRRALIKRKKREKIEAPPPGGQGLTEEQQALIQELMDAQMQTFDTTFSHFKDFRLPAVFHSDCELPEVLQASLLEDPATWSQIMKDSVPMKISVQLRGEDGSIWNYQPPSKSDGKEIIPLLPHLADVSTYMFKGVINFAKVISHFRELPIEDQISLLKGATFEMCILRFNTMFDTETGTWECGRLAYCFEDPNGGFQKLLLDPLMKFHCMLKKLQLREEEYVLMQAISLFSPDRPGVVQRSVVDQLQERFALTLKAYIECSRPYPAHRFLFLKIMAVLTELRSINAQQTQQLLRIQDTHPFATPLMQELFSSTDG

For C=CC(C)(O)CCC=C(C)C (stereo not given), the outcome [1] was “inactive”, the outcome [2] was “inactive” and the outcome [3] was “inactive”. For the same compound, the outcome [4] was “inactive”, the outcome [5] was “inactive” and the outcome [6] was “inactive”. For the same compound, the outcome [7] was “inactive”, the max response [8] was -15.4% and -5.89% and the outcome [9] was “inactive”. For the same compound, the outcome [10] was “inactive”, the max response [11] was -4.18% and -11.2% and the max response [12] was -7.55% (inactive) and -18.1% (inactive). The activity change % (negative = inhibition) [13] was 22.9% (inactive) and 4.85% (inactive), the Potency [14] was “inactive” and the outcome [15] was “inactive”. For the same compound, the outcome [16] was “inactive”, the outcome [17] was “inactive” and the activation [18] was -0.577% (inactive) and 0.957% (inactive). The max response [19] was -3.46% (inactive) and 0.843% (inactive) and the max response [20] was 2.77% (inactive) and 2.88% (inactive).

In the case of COS(C)(=O)=O, the outcome [1] was “inactive”, the outcome [2] was “inactive” and the outcome [3] was “inactive”. The outcome [4] was “inactive”, the outcome [5] was “inactive” and the outcome [6] was “inactive”. The outcome [7] was “inactive”, the max response [8] was -12% and the outcome [9] was “inactive”. For the same compound, the outcome [10] was “inactive”, the max response [11] was -12.9% and the max response [12] was -3.69% (inactive). The activity change % (negative = inhibition) [13] was 2.2% (inactive), the Potency [14] was “inactive” and the outcome [15] was “inactive”. The outcome [16] was “inactive”, the outcome [17] was “inactive” and the activation [18] was -0.488% (inactive). The max response [19] was 5.12% (inactive) and the max response [20] was 0.398% (inactive).

In the case of C=C(C)[C@H]1CC=C(C)C(=O)C1, the outcome [1] was “inactive”, the outcome [2] was “inactive” and the outcome [3] was “inactive”. For the same compound, the outcome [4] was “inactive”, the outcome [5] was “inactive” and the outcome [6] was “inactive”. For the same compound, the outcome [7] was “inactive”, the max response [8] was 2.29% and 4.34% and the outcome [9] was “inactive”. The outcome [10] was “inactive”, the max response [11] was -6.91% and -9.16% and the max response [12] was 30% (inactive) and -16.7% (inactive). For the same compound, the activity change % (negative = inhibition) [13] was 1.99% (inactive), the Potency [14] was “inactive” and the outcome [15] was “inactive”. For the same compound, the outcome [16] was “inactive”, the outcome [17] was “inactive” and the activation [18] was -0.835% (inactive) and 2.01% (inactive). The max response [19] was -1.19% (inactive) and -3.66% (inactive) and the max response [20] was -2.55% (inactive) and 3.05% (inactive).
